# Laboratory results taken from PubChem BioAssay (EPA / NIEHS).
# Results filed as inconclusive are left out. Activity calls are given as the source filed them. The calls were made as follows: active = hit-call score of the fitted dose curve at least 0.9, where 1 is the maximum; inconclusive = response in the unintended direction; inactive = score below 0.9.
# Molecular target: Androgen Receptor/SRC-1 Co-activator, AR (gene 367) (UniProt P10275)
# Assay: OT_AR_ARSRC1_0480: Odyssey Thera (OT) 8-hour HEK293T Protein-Complementation Assay for Androgen Receptor/SRC-1 Co-activator (AID 2283354);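 also: hits raise the complementation signal above DMSO so AC50 marks enhancers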
# Procedure, shortened: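 After 8 h dosing, stably expressing HEK293T cells with split-Venus AR/SRC-1 fusions were imaged (488, 635nm). The 488nm N/C ratio per image gave the endpoint, analysed in the positive direction against DMSO.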
# Chain of Androgen Receptor/SRC-1 Co-activator, AR (gene 367) (P10275 whole entry, looked up): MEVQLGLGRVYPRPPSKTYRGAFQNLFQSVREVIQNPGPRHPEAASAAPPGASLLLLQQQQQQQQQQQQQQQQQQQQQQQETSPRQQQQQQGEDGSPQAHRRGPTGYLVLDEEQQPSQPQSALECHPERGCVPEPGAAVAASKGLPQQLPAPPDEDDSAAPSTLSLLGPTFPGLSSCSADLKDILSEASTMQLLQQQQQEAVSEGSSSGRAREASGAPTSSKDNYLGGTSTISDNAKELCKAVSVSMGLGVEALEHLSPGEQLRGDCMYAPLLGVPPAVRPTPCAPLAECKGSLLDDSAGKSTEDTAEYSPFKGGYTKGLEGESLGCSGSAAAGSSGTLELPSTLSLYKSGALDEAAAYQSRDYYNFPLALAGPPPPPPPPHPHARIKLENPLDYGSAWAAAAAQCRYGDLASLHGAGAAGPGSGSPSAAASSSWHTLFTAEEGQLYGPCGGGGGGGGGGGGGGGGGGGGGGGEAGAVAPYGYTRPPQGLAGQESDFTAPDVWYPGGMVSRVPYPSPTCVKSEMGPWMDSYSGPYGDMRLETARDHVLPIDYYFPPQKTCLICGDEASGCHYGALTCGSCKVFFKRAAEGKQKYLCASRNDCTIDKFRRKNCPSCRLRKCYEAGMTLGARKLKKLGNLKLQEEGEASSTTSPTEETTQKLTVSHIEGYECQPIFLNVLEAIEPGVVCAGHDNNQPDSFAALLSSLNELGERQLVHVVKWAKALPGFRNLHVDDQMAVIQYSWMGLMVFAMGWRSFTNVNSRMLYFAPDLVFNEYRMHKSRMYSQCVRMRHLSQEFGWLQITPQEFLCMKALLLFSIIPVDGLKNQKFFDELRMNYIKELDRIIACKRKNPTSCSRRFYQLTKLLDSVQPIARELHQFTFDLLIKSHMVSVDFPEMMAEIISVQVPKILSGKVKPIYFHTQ
row,SMILES,outcome
1,CCNc1nc(NC(C)C)nc(SC)n1,inactive
2,O=C(N[C@H]1CN2CCC1CC2)c1cc2ccoc2cn1,inactive
3,C=CC(=O)NCNC(=O)C=C,inactive
4,Cc1ccccc1CO[C@@H]1C[C@@]2(C(C)C)CC[C@]1(C)O2,inactive
5,c1ccc(-c2ccccc2)cc1,inactive
6,CC1=C2C[C@H]3[C@@H](CC=C4C[C@@H](O)CC[C@@]43C)[C@@H]2CC[C@]12O[C@@H]1C[C@H](C)CN[C@H]1[C@H]2C,inactive
7,O=C(NC(=O)c1c(F)cccc1F)Nc1cc(Cl)c(OC(F)(F)C(F)F)c(Cl)c1,inactive

# Molecular target: Estrogen receptor (Homo sapiens) + Estrogen receptor beta (Homo sapiens) (UniProt P03372+Q92731)
# Sequence (P03372 whole entry, looked up, the tested form may be a part): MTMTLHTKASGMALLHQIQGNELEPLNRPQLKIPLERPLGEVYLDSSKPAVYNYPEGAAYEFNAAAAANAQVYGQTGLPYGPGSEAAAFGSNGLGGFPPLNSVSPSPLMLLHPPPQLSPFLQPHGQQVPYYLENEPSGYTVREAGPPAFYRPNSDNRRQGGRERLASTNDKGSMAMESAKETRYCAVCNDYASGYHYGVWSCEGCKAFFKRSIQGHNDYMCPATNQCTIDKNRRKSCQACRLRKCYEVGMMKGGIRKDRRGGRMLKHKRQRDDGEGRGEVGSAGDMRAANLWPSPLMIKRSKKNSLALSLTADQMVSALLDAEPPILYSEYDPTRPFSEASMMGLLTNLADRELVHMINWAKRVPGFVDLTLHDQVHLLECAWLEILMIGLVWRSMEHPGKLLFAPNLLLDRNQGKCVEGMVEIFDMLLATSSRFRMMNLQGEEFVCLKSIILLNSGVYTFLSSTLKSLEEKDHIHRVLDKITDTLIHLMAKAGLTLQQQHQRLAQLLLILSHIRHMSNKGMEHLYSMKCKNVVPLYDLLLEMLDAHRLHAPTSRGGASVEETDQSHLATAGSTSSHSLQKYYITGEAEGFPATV
# Sequence (Q92731 whole entry, looked up, the tested form may be a part): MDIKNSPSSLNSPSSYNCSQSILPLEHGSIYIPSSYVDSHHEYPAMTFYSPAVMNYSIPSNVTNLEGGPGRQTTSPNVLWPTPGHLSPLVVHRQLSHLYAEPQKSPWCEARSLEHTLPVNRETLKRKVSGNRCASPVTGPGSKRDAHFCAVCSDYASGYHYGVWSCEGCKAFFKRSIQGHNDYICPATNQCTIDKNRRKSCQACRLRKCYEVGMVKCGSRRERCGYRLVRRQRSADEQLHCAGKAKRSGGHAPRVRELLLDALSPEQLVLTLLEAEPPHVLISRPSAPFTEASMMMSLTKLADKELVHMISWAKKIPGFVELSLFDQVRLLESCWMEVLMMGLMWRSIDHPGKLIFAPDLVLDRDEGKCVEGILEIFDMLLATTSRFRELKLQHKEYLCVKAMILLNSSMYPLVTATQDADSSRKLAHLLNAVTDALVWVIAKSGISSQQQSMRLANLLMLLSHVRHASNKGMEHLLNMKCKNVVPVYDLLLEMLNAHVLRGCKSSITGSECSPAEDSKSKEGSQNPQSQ
# Assay: OT_ER_ERaERb_1440: Odyssey Thera (OT) 24-hour HEK293T Protein-Complementation Assay for Estrogen Receptor-alpha/-beta Homodimer (AID 2283356);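 also: heteromer of ER alpha and ER beta binding domains; hits raise reporter fluorescence and both agonists and antagonists give an increase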
# Procedure, shortened: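 24 h exposure; HEK293T PCA cells with ERα/ERβ LBD fragments; signal rise in nuclear or whole-cell fluorescence over vehicle.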
SMILES,outcome,AC50
CC(C)C(=O)OCC(C)(C)C(OC(=O)C(C)C)C(C)C (centres undefined),inactive,
CC#Cc1cc(C)nc(Nc2ccccc2)n1,inactive,
C1CC2OC2CC1C1CO1 (centres undefined),inactive,
ClC1=C(Cl)[C@]2(Cl)[C@@H]3[C@@H](Cl)[C@H]4O[C@H]4[C@@H]3C1(Cl)C2(Cl)Cl,,50 µM (active)
Cc1ccccc1[N+](=O)[O-],inactive,
CN(C)CCO,inactive,
CCCN(CCC)N=O,inactive,
CCC(C)c1cc([N+](=O)[O-])cc([N+](=O)[O-])c1O (centres undefined),inactive,
OCC(O)CO,inactive,
O=C(N[C@H]1CN2CCC1CC2)c1cc2ccoc2cn1,inactive,
C=CC(=O)NCNC(=O)C=C,inactive,
CN(C)c1nc(=O)n(C2CCCCC2)c(=O)n1C,inactive,
c1ccc(-c2ccccc2)cc1,inactive,
Nn1cnnc1,inactive,
Cc1ccc(O)c(C)c1,inactive,
O=S(=O)(O)C(F)(F)C(F)(F)C(F)(F)C(F)(F)F,inactive,
Clc1ccc(Cl)cc1,inactive,
O=C(NC(=O)c1c(F)cccc1F)Nc1cc(Cl)c(OC(F)(F)C(F)F)c(Cl)c1,inactive,
Cc1cccc(C)c1N,inactive,

# Molecular target: Estrogen receptor beta (Homo sapiens) (UniProt Q92731)
# Sequence (Q92731 whole entry, looked up): as the sequence (Q92731 whole entry, looked up, the tested form may be a part) above
# Assay: OT_ER_ERbERb_0480: Odyssey Thera (OT) 8-hour HEK293T Protein-Complementation Assay for Estrogen Receptor-beta/-beta Homodimer (AID 2283357);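 also: active means signal gain over DMSO baseline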
# Procedure, shortened: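 Fluorescence gain from complemented reporter fragments on ER-beta LBD homodimer in HEK293T was quantified against DMSO controls after 8 h treatment, fixation in 4% formaldehyde and Draq5 staining.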
SMILES,outcome,AC50
CC(C)C(=O)OCC(C)(C)C(OC(=O)C(C)C)C(C)C (centres undefined),inactive,
CC#Cc1cc(C)nc(Nc2ccccc2)n1,inactive,
C1CC2OC2CC1C1CO1 (centres undefined),inactive,
ClC1=C(Cl)[C@]2(Cl)[C@@H]3[C@@H](Cl)[C@H]4O[C@H]4[C@@H]3C1(Cl)C2(Cl)Cl,,13.8 µM (active)
CCC(C)(CC)c1cc(NC(=O)c2c(OC)cccc2OC)on1,inactive,
CCNc1nc(NC(C)C)nc(SC)n1,inactive,
CN(C)CCO,inactive,
CCCN(CCC)N=O,inactive,
CCC(C)c1cc([N+](=O)[O-])cc([N+](=O)[O-])c1O (centres undefined),inactive,
OCC(O)CO,inactive,
O=C(N[C@H]1CN2CCC1CC2)c1cc2ccoc2cn1,inactive,
C=CC(=O)NCNC(=O)C=C,inactive,
CN(C)c1nc(=O)n(C2CCCCC2)c(=O)n1C,inactive,
c1ccc(-c2ccccc2)cc1,inactive,
Nn1cnnc1,inactive,
Cc1ccc(O)c(C)c1,inactive,
O=S(=O)(O)C(F)(F)C(F)(F)C(F)(F)C(F)(F)F,inactive,
O=C(NC(=O)c1c(F)cccc1F)Nc1cc(Cl)c(OC(F)(F)C(F)F)c(Cl)c1,inactive,
Cc1cccc(C)c1N,inactive,
Cc1ccccc1O,inactive,

# Molecular target: Retinoic acid receptor alpha (Homo sapiens) (UniProt P10276)
# Sequence (P10276 whole entry, looked up): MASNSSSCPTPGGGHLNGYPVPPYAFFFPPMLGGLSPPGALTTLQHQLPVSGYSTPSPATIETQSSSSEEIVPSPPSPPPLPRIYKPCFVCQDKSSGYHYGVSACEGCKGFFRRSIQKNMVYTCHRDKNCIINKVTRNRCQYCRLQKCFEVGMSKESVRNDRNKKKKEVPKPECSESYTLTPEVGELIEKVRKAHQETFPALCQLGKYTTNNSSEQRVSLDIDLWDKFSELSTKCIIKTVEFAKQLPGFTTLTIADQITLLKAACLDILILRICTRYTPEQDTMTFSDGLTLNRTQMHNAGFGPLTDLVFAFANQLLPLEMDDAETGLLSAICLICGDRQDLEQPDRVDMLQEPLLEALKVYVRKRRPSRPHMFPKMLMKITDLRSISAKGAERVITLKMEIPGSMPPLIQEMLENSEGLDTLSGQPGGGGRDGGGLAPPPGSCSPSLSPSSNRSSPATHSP
# Assay: NVS_NR_hRARa_Agonist: NovaScreen (NVS) Nuclear Receptor Binding Assay for human Retinoic Acid Alpha Receptor Agonism (RAR) (AID 2283361)
# Description: NVS_NR_hRARa_Agonist is a biochemical, single-readout assay that uses extracted gene-proteins in a cell-free assay. Measurements were taken 2 hours after chemical dosing in a 384-well plate.NVS_NR_hRARa_Agonist is one of one assay component(s) measured or calculated from the NVS_NR_hRARa_Agonist assay. It is designed to make measurements of fluorescent resonance energy transfer, a form of binding reporter, as detected with fluorescent resonance energy transfer signals by Time-Resolved Fluorescence Resonance Energy Transfer (TR-FRET) technology.Data from the assay component NVS_NR_hRARa_Agonist was analyzed into 1 assay endpoint. This assay endpoint, NVS_NR_hRARa_Agonist, was analyzed in the positive analysis fitting direction relative to DMSO as the negative control and baseline of activity. Using a type of binding reporter, gain-of-signal activity can be used to understand changes in the binding as they relate to the gene RARA. Furthermore, this assay endpoint can be referred to as a primary readout, because the performed assay has only produced 1 assay endpoint. To generalize the intended target to other relatable targets, this assay endpoint is annotated to the nuclear receptor intended target family, where the subfamily is non-steroidal.
# Binding assays used specific radioligands (tritiated, iodinated) with non-radioactive competitive displacement ligands in agonist or antagonist protocols (as indicated) and various reference compounds and inhibitors to titrate specific binding to receptors and transporters. Most enzyme assays (CYPs, kinases, phosphatases, proteases, HDACs) used recombinant protein and specific substrates (fluorescence mostly, some colorimetric and radioactive) and inhibitors, followed by a biochemical separation of substrate and product. All assays for the biochemical HTS were initially run in duplicate at a single concentration (10 uM for CYP450 assays and 25 uM for all others). […] Each assay was run with positive and negative controls, and concurrent controls on every plate. The follow-up (secondary) screen tested active chemical-pairs in concentration series, as well as a few additional assays not tested in the primary screen, some selected negative inactives, and several cases re-run in the concentration series for confirmatory purposes.
row,SMILES,outcome
1,ClC1=C(Cl)[C@]2(Cl)[C@@H]3[C@@H]4C[C@@H]([C@H]5O[C@@H]45)[C@@H]3[C@@]1(Cl)C2(Cl)Cl,inactive
2,COS(=O)(=O)OC,inactive
3,CC1=C2C[C@H]3[C@@H](CC=C4C[C@@H](O)CC[C@@]43C)[C@@H]2CC[C@]12O[C@@H]1C[C@H](C)CN[C@H]1[C@H]2C,inactive
